# Source: PubChem
# Only some compounds are listed: those with a hit (about 8.9% of all), similar ones and a draw of the others.
# MCF10A rerep – DNA re-replication induction in MCF 10a cells; MCF 10A DNA re-replication, Hoechst nuclear intensity, 48 h; Potency, µM (doses to about 46.1 µM), inactives show top-dose activity, positive = re-replication, hits mostly activators; actives 2.9% (n = 350,000); further: potency means the concentration at half of the fitted maximal effect; % of control where 0% means no effect; nearly all actives have a fitted effect of over 50% in size
# SW480 rerep – induces DNA re-replication in SW480 colon adenocarcinoma cells | actives 1.8% (n = 340,000) | SW480 DNA re-replication, Hoechst DNA content imaging, 48 h | Potency, µM (top dose mostly 46.1 µM), for the others: top-dose re-replication activation, usual class: activators | AID 624297; further: potency means the concentration at half of the fitted maximal effect; % of control where 0% means no effect; nearly all actives have a fitted effect of over 55% in size
#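 Treated cells incubate 48 hr (37 C, 5% CO2), are stained 40 min with Hoechst, and nuclear fluorescence is enumerated; a rise in nuclei with high DNA signal marks re-replication.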
# KB-V1 cytotox – KB-V1 MDR subline cytotoxicity | KB-V1 MDR cells viability, CellTiter-Glo, 72 h | Potency, µM (titrated, usually from 46.1 µM), hits mostly cytotoxic | actives 3.4% (n = 400,000) | AID 1347076; further: potency means the concentration at half of the fitted maximal effect; on the % scale 0 is the no-effect control and ±100 the full control effect; nearly all actives have a fitted effect of over 60% in size
#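 In this primary screen, KB-V1 cells overexpressing P-gp are incubated with library compounds (lowest to highest concentration) for 72 h at 37 degrees C before a luminescent ATP viability read.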
# KB-3-1 tox – KB-3-1 parental cell cytotoxicity; KB-3-1 viability, CellTiter-Glo ATP luminescence, 72 h; Potency, µM (top dose mostly 46.1 µM), hits mostly cytotoxic; AID 1347075; actives 1.4% (n = 400,000); further: potency means the concentration at half of the fitted maximal effect; on the % scale 0 is the no-effect control and ±100 the full control effect; nearly all actives have a fitted effect of over 60% in size
#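 Using CellTiter-Glo luminescence, growth of non-resistant KB-3-1 adenocarcinoma cells is assessed 72 h after pin-tool compound addition at 37 °C. Normalized responses across the concentration series yield fitted curves.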
# DRD3 agonist – activates the human D3 dopamine receptor. P35462. D3R DiscoveRx beta-arrestin cells, luminescence, 90 min. max activation, %. actives 0.58% (n = 410,000). AID 652048; in the data active means max activation above about 30%; further: 0% is about no effect
# Target sequence (P35462 whole entry, looked up): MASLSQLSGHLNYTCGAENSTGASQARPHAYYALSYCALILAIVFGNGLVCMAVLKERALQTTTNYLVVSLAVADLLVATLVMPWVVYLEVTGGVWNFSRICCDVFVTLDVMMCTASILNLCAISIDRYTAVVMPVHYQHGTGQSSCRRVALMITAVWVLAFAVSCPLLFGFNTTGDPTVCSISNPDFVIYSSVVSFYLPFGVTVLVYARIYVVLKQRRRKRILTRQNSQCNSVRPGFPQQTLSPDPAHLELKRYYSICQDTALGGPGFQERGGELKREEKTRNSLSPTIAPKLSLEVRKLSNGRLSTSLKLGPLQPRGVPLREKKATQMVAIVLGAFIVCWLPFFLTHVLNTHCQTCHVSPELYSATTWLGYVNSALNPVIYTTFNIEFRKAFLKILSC
#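 Agonist mode: compounds and dopamine controls were applied to plated cells for 90 min at 37 degrees C after an overnight attachment at 1500 cells/well. Luminescent read-out followed 30 - 60 minutes at room temperature with DiscoveRx detection reagent.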
# DRD3 antagonist – antagonists of human D3 dopamine receptor | actives 2.5% (n = 360,000) | P35462 | AID 652054 | max response, negative = inhibition, % | D3R cells, DiscoveRx beta-arrestin luminescence, antagonist mode; active compounds read low; in the data active means max response below about -50%; inconclusive means no clear call, values can overlap the other calls; further: on the % scale 0 is the no-effect control and ±100 the full control effect
#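 Cells plated overnight at 1500 cells/well, then exposed to library compounds with dopamine controls for 90 minutes at 37 degrees C. DiscoveRx reagent added for 30–60 minutes at room temperature; luminescence read, quantitative HTS format.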
# Numbers without * were called inactive; i = inactive; ? = inconclusive; / = no result shown; ! = not active in a repeat. Unless noted, the call rests on the fitted dose curve; in most records, active means well fitted curve in the direction sought with a large enough effect; inconclusive means small, poorly fitted or top-dose-only effect, or another doubt; inactive means no such curve, though single readings can be large; an effect the other way counts as inactive or inconclusive.
SMILES,MCF10A rerep,SW480 rerep,KB-V1 cytotox,KB-3-1 tox,DRD3 agonist,DRD3 antagonist
COc1ccc([C@H]2CC(=O)C=C(c3cccc4c3Oc3ccccc3S4)C2)cc1OC,?,1%,?,?,75*,145
CCC1CCCCN1C(=O)CCS(=O)(=O)c1cc2c(cc1C)NC(=O)CO2 (stereo not drawn),/,/,i,i,6,/
Cc1cc(C)c(NC(=O)Cc2ccc(-n3c(C)nc4cccnc43)cc2)c(C)c1,/,/,i,i,0,/
CCC[N+]1(CC#CC(O)(c2ccccc2)C2CCCCC2)CCCCC1 (stereo not drawn),4%,-15%,i,i,-45,-54*
COc1ccc(/C=C/C(=O)NC(=S)Nc2ccccc2C(=O)NC2CCCCC2)cc1,18µM*,4.1µM*,?,i,1,7
Cc1ccccc1S(=O)Cc1ccc(C(=O)NC2CCN(Cc3ccccc3)CC2)o1 (stereo not drawn),2%,-1%,i,i,-23,-22
COc1ccc(NC(=O)CN2CCc3ccccc3C2)cc1OC,13%,0%,?,?,-12,-8
Cc1ccc(C2=Nc3ccccc3N(CC(=O)Nc3ccccc3F)C(=O)C2)cc1C,/,/,?,i,-9,/
Cc1cc(Nc2ccccc2F)n2nc(Cc3ccc(Cl)cc3)nc2n1,/,/,i,i,7,/
COc1ccc(CNC(=O)c2ccc3c(c2)N(Cc2ccc(C)cc2)CCS3)cc1,/,/,i,i,-8,/
C=Cc1ccc(CN2C(=O)N(c3ccc(CC)cc3)S(=O)(=O)c3ccccc32)cc1,/,/,i,?,2,/
O=c1[nH]c(=S)[nH]c2c1C(c1cccc(C(F)(F)F)c1)OC(CCc1ccccc1)C2 (stereo not drawn),/,/,i,i,-6,-71*
CCOc1ccccc1NC(=O)CCN(c1ccc(C)cc1)S(=O)(=O)c1ccccc1,6%,-1%,2.6µM*,?,-17,?
Cc1cccc(-n2c3c(cc(-c4nc(-c5ccc(Cl)cc5)cs4)c2=O)C(=O)CC(C)(C)C3)c1,/,/,i,i,-5,/
COc1ccc(/C=N/Nc2nnc(C)n2N)cc1OC,?,?,i,i,1,5
COc1ccc(S(N)(=O)=O)cc1C(=O)NCCCN1CCN(c2ccccc2OC)CC1,5%,-2%,i,i,-5,-92*
CCOc1ccc(OCC)c(NC(=O)C(NS(=O)(=O)c2ccc(Br)s2)c2ccccc2)c1 (stereo not drawn),/,/,i,i,6,/
O=C(Nc1ccn(Cc2ccccc2F)n1)c1ccc(COc2cc(Cl)ccc2Cl)o1,?,18%,4.1µM*,i,-6,9
COc1ccccc1NC(=O)C1C2C=CC(C2)C1C(=O)NCc1cccnc1 (stereo not drawn),4.6µM*,-13%,i,i,8,1
COc1cc(SC)ccc1C(=O)N1CCn2c3c(c4cc(C)ccc42)CCCC31 (stereo not drawn),/,/,i,i,-4,/
CCCn1c(SCc2nc(-c3ccc(OC)c(OC)c3)no2)nnc1-c1ccccc1,/,/,?,i,2,/
CC(=O)O[C@H]1C(=O)[C@]2(C)[C@H]([C@H](OC(=O)c3ccccc3)[C@]3(O)C[C@H](OC(=O)[C@H](O)[C@@H](NC(=O)c4ccccc4)c4ccccc4)C(C)=C1C3(C)C)[C@]1(OC(C)=O)CO[C@@H]1C[C@@H]2O,93%,?,18µM*,0.16µM*,0,0
CC(=O)c1sc2c(c1OC(=O)c1ccccc1)c(=O)n(-c1ccccc1)c(=S)n2-c1ccccc1,?,-4%,9.2µM*,8.2µM*,6,3
COc1cc(C(=O)N2CCCc3ccccc32)c([N+](=O)[O-])cc1OC,16µM*,-3%,i,i,-2,-6
CCc1ccc(NC(=O)c2ccc(CN3C(=O)C(C)=C(c4ccc(C)cc4)S3(=O)=O)cc2)cc1,/,/,/,/,-11,/
C=CCN1CCc2nc(N)sc2CC1,-7%,-10%,i,i,93*,4
Cc1ccc(S(=O)(=O)Nc2ccc3nc(C)sc3c2)cc1,-3%,-2%,?,i,1,22
O=C(C1CCCN(Cc2ccccc2F)C1)N1CCc2ccccc2C1 (stereo not drawn),-3%,-42%,?,i,-27,-52*
